The full list was thinned out, with hits kept by preference.
Methyltransferases: Primary Screen for Target Class Profiling of Small Molecule Inhibitors of Methyltransferases; calls only at 40 µM; purified enzyme, MTase-Glo SAH luminescence; stronger effect = lower value; hit rate 3.9% among 25,000; call rule not given here
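Each enzyme was reacted with SAM and its substrate, with compounds tested once at 40 uM; SAH formed was read by MTase-Glo luminescence.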
MTase-Glo counter: inhibits MTase-Glo coupling enzymes without methyltransferase; shares compounds with Methyltransferases; MTase-Glo coupled enzymes, SAH conversion luminescence, no MTase; Potency, µM (highest dose often 57.3 µM), usual class: inhibitors; hit rate 6% among 180; AID 1745851; active = well fitted inhibition curve with a large enough effect; inconclusive = small, poorly fitted or top-dose-only effect
Each line names hits and unclear results; the compound was inactive in the other large screens (follow-up assays come after a bar, where shown).

COC(=O)c1ccccc1NC(=O)N1Cc2ccccc2-n2cccc2C1c1ccc(C)cc1 (stereo unspecified)	none
O=C(Nc1ccc2c(c1)OCCO2)N1Cc2ccccc2-n2cccc2C1c1cccc(Cl)c1 (stereo unspecified)	none
COc1ccc(C2c3cccn3-c3ccccc3CN2C(=O)Nc2ccc(C)c(C)c2)cc1OC (stereo unspecified)	none
CCOc1ccc(NC(=O)N2Cc3ccccc3-n3cccc3C2c2ccc(OC)c(OC)c2)cc1 (stereo unspecified)	none
CCOCCCNC(=O)N1Cc2ccccc2-n2cccc2C1c1ccc(C(C)C)cc1 (stereo unspecified)	none
N[C@@H](Cn1oc(=O)[nH]c1=O)C(=O)O	none
O=C(NCCc1ccccc1)N1Cc2ccccc2-n2cccc2C1c1ccc(F)cc1 (stereo unspecified)	none
CN(C)c1cc2c(cc1Sc1nc3c(N)nccc3n1CCNCC(C)(C)C)OCO2	Methyltransferases active
CSc1cccc(NC(=O)N2Cc3ccccc3-n3cccc3C2c2ccc(N(C)C)cc2)c1 (stereo unspecified)	none
COc1ccccc1NC(=O)N1Cc2ccccc2-n2cccc2C1C(C)C (stereo unspecified)	none
Cc1c(Cl)cccc1NC(=O)N1Cc2ccccc2-n2cccc2C1c1ccccc1 (stereo unspecified)	none
O=C(Nc1ccc(F)cc1F)N1Cc2ccccc2-n2cccc2C1c1cccs1 (stereo unspecified)	none
CCc1ccc(C2c3cccn3-c3ccccc3CN2C(=O)Nc2ccc(C)cc2)cc1 (stereo unspecified)	none
Cc1nc(-c2ccccc2)cc([C@H]2CN3CC[C@H]2C[C@@H]3CNS(C)(=O)=O)n1	none
COc1ccc(-c2cc([C@H]3CN4CC[C@H]3C[C@@H]4COC(=O)NC3CCCCC3)nc(C)n2)cc1	none
CC(C)NC(=O)NC[C@H]1C[C@@H]2CCN1C[C@@H]2CN1CCC(Cc2ccccc2)CC1	none
O=C(Nc1ccc(F)cc1F)N1Cc2ccccc2-n2cccc2C1c1ccccc1 (stereo unspecified)	none
CCC(CC)c1cc([C@H]2CN3CC[C@H]2C[C@@H]3CNC(=O)C2CCC2)nc(-c2ccncc2)n1	none
COc1ccc(C2c3cccn3-c3ccccc3CN2C(=O)CCC(=O)NC2CCCCC2)cc1 (stereo unspecified)	none
Cc1o[nH]c(=O)c1CC(N)C(=O)O (stereo unspecified)	none
CCc1ccc(NC(=O)N2Cc3ccccc3-n3cccc3C2c2ccccc2C)cc1 (stereo unspecified)	none
COc1cc(N2CCN(C)CC2)ccc1N	Methyltransferases active
NC(=O)c1ccc(N2CC3CCC(C2)N3CC(F)(F)F)nn1	Methyltransferases active | MTase-Glo counter inactive
C=C[C@H]1[C@H](O[C@@H]2O[C@H](CO)[C@@H](O)[C@H](O)[C@H]2O)OC=C2C(=O)OCC[C@H]21	none
COc1ccc(C2c3cccn3-c3ccccc3CN2C(=O)Nc2cc(F)ccc2F)cc1 (stereo unspecified)	none
Cc1cccc(C2c3cccn3-c3ccccc3CN2C(=O)Nc2cccc(C)c2C)c1 (stereo unspecified)	none
CC(C)C1c2cccn2-c2ccccc2CN1C(=O)Nc1cccc(Br)c1 (stereo unspecified)	none
CCOCCCNC(=O)N1Cc2ccccc2-n2cccc2C1c1ccc(OC)c(OC)c1 (stereo unspecified)	none
FC(F)(F)CN1C2CCC1CN(c1nnc(Cl)c3ccccc13)C2	none
Cc1ccc(NC(=O)N2Cc3ccccc3-n3cccc3C2C)cc1F (stereo unspecified)	none
CC1CCCCCC(=O)c2c(O)cc(O)cc2CC(=O)O1 (stereo unspecified)	none
CCc1ccc(C2c3cccn3-c3ccccc3CN2C(=O)Nc2ccc(C)c(F)c2)cc1 (stereo unspecified)	none
CCCNC(=O)N1Cc2ccccc2-n2cccc2C1c1ccc(OC)cc1 (stereo unspecified)	none
Cn1nc(-c2ccc(F)cc2)cc1[C@H]1CN2CC[C@H]1C[C@@H]2CNC(=O)c1cccs1	none
CCCNC(=O)N1Cc2ccccc2-n2cccc2C1c1ccc(Cl)cc1 (stereo unspecified)	none
CCC1c2cccn2-c2ccccc2CN1C(=O)Nc1cc(Cl)c(OC)cc1OC (stereo unspecified)	none
CN(CCc1ccccn1)C[C@H]1CN2CC[C@H]1C[C@@H]2CNC(=O)c1ccco1	none
COc1cc(C(=O)O[C@H]2[C@@H]3C=CO[C@@H](O[C@@H]4O[C@H](CO)[C@@H](O)[C@H](O)[C@H]4O)[C@@H]3[C@@]3(CO)O[C@@H]23)ccc1O	Methyltransferases active
C[C@H]1CCCC(=O)CCC/C=C/c2cc(O)cc(O)c2C(=O)O1	Methyltransferases active
NC(Cc1cc(O)c(O)cc1O)C(=O)O (stereo unspecified)	Methyltransferases active
CC(N)Cc1c[nH]c2ccccc12 (stereo unspecified)	none
CN(N=O)c1ccc(O)c(O)c1	Methyltransferases active
CC(=O)c1cccc(NC(=O)NC[C@H]2C[C@@H]3CCN2C[C@@H]3c2cc(-c3ccc(F)cc3)nc(C)n2)c1	Methyltransferases active | MTase-Glo counter inconclusive
CN(CCc1ccccn1)C[C@H]1CN2CC[C@H]1C[C@@H]2CNC(=O)Nc1ccsc1	Methyltransferases active | MTase-Glo counter inactive
CCOC(=O)Cc1ccc(NC(=O)N2Cc3ccccc3-n3cccc3C2c2cccc(C)c2)cc1 (stereo unspecified)	none
Cc1ccc(C2c3cccn3-c3ccccc3CN2C(=O)Nc2cc(C)cc(C)c2)cc1 (stereo unspecified)	none
Cc1ccc(NC(=O)N2Cc3ccccc3-n3cccc3C2C(C)C)c(C)c1 (stereo unspecified)	none
CC1c2cccn2-c2ccccc2CN1C(=O)Nc1ccc(Cl)cc1 (stereo unspecified)	none
CC1C/C=C/C(O)C(O)CC/C=C/c2cc(O)cc(O)c2C(=O)O1 (stereo unspecified)	none
Cc1ccc(NC(=O)N2Cc3ccccc3-n3cccc3C2c2ccccc2)cc1 (stereo unspecified)	none
CC(C)c1ccc(C2c3cccn3-c3ccccc3CN2C(=O)Nc2cc(F)ccc2F)cc1 (stereo unspecified)	none
COC(=O)c1ccc(NC(=O)N2Cc3ccccc3-n3cccc3C2c2cccs2)cc1 (stereo unspecified)	none
CC(=O)NCCc1c[nH]c2ccccc12	none
CC(C)CCNC(=O)N1Cc2ccccc2-n2cccc2C1c1ccccc1 (stereo unspecified)	none
CCOC(=O)c1ccccc1NC(=O)N1Cc2ccccc2-n2cccc2C1c1cccs1 (stereo unspecified)	none
NCCc1c[nH]c2ccccc12	Methyltransferases active
CCOc1ccc(NC(=O)N2Cc3ccccc3-n3cccc3C2C(C)C)cc1 (stereo unspecified)	none
COc1ccc(-c2cc([C@H]3CN4CC[C@H]3C[C@@H]4CN)nc(C)n2)cc1OC	Methyltransferases active | MTase-Glo counter inactive
COc1cc(NC(=O)N2Cc3ccccc3-n3cccc3C2c2ccc(C)cc2)cc(OC)c1 (stereo unspecified)	none

Compound activity from PubChem BioAssay.
